Assay outcomes deposited in PubChem BioAssay by National Center for Advancing Translational Sciences (NCATS).
The list is not random: actives were taken first. Their share in the collection is about 21%.
Pf growth 48h = P. falciparum growth inhibition at 48 hours (one generation); Potency, µM (top dose mostly 28.7 µM), hits mostly inhibitors; 310,000 compounds, 5.9% hits; P. falciparum luciferase growth in erythrocytes, 48 h; active = well fitted inhibition curve with a large enough effect; inconclusive = small, poorly fitted or top-dose-only effect, or another doubt; inactive = no such curve, though single readings can be large or run the other way
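Here the parasites carry a stable luciferase gene and grow inside erythrocytes in Albumax-based RPMI medium with compound for one erythrocytic cycle. Activity is scored as loss of luminescent signal.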
SARS PLpro yeast = SARS-CoV PLP inhibition in yeast; S. cerevisiae expressing SARS-CoV PLpro, growth rescue; Potency, µM (series often up to 32.9 µM), most hits filed as activators; 330,000 compounds, 0.19% hits; AID 485353; note: nearly all actives have a fitted effect of over 55% in size
Shiga toxin inh = inhibitors of Shiga toxin in Vero cells; Vero cells, Shiga toxin protein synthesis inhibition reporter; inhibition, % at 38.7 µM; 290,000 compounds, 9.2% hits; AID 2315; in the data active = inhibition mostly above about 28%, no sharp cut-off; inactive = mostly below about 43%
Pf growth 96h = P. falciparum growth inhibition at 96 hours; P. falciparum luciferase reporter growth, 96 h; AID 504834; Potency, µM (highest dose often 28.7 µM), most hits filed as inhibitors; 320,000 compounds, 6.9% hits; active = well fitted inhibition curve with a large enough effect; inconclusive = small, poorly fitted or top-dose-only effect, or another doubt; inactive = no such curve, though single readings can be large or run the other way
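P. falciparum expressing integrated firefly luciferase grown in erythrocytes (2% hematocrit, 0.05% parasitemia final) with compounds for 96 hours at 37 C, 5% CO2. Growth inhibition read as loss of luminescence after adding luciferase detection reagent.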
Cycloheximide cs = counter-screen for Shiga toxin inhibitors: cycloheximide protein synthesis inhibition. 300,000 compounds, 12% hits. max response, %. cell reporter, cycloheximide protein synthesis inhibition counterscreen. AID 2314; in the data active = max response mostly above about 13%, no sharp cut-off; inactive = mostly below about 14%; note: read at 38.3 µM for the half of the compounds with a filed dose
NS1 function inh = influenza NS1 inhibition. 270,000 compounds, 0.4% hits. Potency, µM (series often up to 46.1 µM); note: actives are rising curves; nearly all actives have a fitted effect of over 50% in size
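Compounds were scored for reversing the slow growth caused by influenza A NS1 in S. cerevisiae, measured by optical density at 600 nm. Assay medium contained 2% galactose at pH 6.0; NS1-free yeast of the same strain were the positive control.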
Numbers stand for hits. Unless noted, calls come from the whole dose curve.

Results for O=c1c2c3c(sc2nc2n1N=C(c1cccs1)CS2)CCCC3 ?
Pf growth 48h: inactive; SARS PLpro yeast: inactive; Shiga toxin inh: 73; Pf growth 96h: inactive; Cycloheximide cs: 19; NS1 function inh: inactive

What do the screens show for `CC1(OC(=O)C2CCCC2)C(=O)C=C2C=C(c3ccsc3)N(CCc3ccccn3)C=C2C1=O` (configuration not stated)?
Pf growth 48h: inconclusive; SARS PLpro yeast: inactive; Shiga toxin inh: inactive; Pf growth 96h: inconclusive; Cycloheximide cs: inactive; NS1 function inh: inactive

How did COC(=O)c1cc(S(=O)(=O)N2CCCCCC2)c[nH]1 do in these assays?
Pf growth 48h: inactive; SARS PLpro yeast: inactive; Shiga toxin inh: inactive; Pf growth 96h: inactive; Cycloheximide cs: inactive; NS1 function inh: inactive

How did O=C(Nc1ccccc1C(=O)O)c1ccccc1 do in these assays?
SARS PLpro yeast: inactive; Shiga toxin inh: inactive; Pf growth 96h: inactive; Cycloheximide cs: inactive; NS1 function inh: inactive

Results for CC1(C)CC(=O)N(c2cccc(C(F)(F)F)c2)C(=O)C1 ?
Pf growth 48h: inactive; SARS PLpro yeast: inactive; Shiga toxin inh: inactive; Pf growth 96h: inactive; Cycloheximide cs: inactive; NS1 function inh: inactive

Results for O=C(COC(=O)CCc1c[nH]c2ccccc12)Nc1ccccc1C(F)(F)F ?
Pf growth 48h: inactive; SARS PLpro yeast: inactive; Pf growth 96h: inactive

Results for CCCC(=O)NC(Nc1cccc(C(F)(F)F)c1)C(Cl)(Cl)Cl (configuration not stated) ?
Pf growth 48h: inconclusive; SARS PLpro yeast: inactive; Shiga toxin inh: inactive; Pf growth 96h: 1.9µM; Cycloheximide cs: inactive; NS1 function inh: inactive

How did Cc1cccc(NC(=S)NNC(=O)c2cc3c(s2)CCC(C)C3)c1C (configuration not stated) do in these assays?
Pf growth 48h: inactive; SARS PLpro yeast: inactive; Shiga toxin inh: inactive; Pf growth 96h: inconclusive; Cycloheximide cs: inactive; NS1 function inh: inactive

How did CN(C)c1ccc(C(=O)OCC(=O)c2cccs2)cc1 do in these assays?
Pf growth 48h: inactive; SARS PLpro yeast: inactive; Shiga toxin inh: 70.6; Pf growth 96h: 9.28µM; Cycloheximide cs: 45.0; NS1 function inh: inactive

What do the screens show for `Cc1ccccc1-c1noc(-c2ccccc2F)n1`?
SARS PLpro yeast: inactive; Shiga toxin inh: 68.0; Pf growth 96h: inactive; Cycloheximide cs: 35.6; NS1 function inh: inactive

Results for CCSc1nc2c(c(=O)[nH]1)C(c1cccnc1)C(C(=O)OC)=C(C)N2 (configuration not stated) ?
Pf growth 48h: inactive; SARS PLpro yeast: inactive; Shiga toxin inh: inactive; Pf growth 96h: inactive; Cycloheximide cs: inactive; NS1 function inh: inactive

How did O=C(CSCCO)Nc1ccc(C23CC4CC(CC(C4)C2)C3)cc1 do in these assays?
Pf growth 48h: inactive; SARS PLpro yeast: inactive; Shiga toxin inh: 53; Pf growth 96h: inactive; Cycloheximide cs: 24; NS1 function inh: inactive

What do the screens show for `O=C(NNC1=C(C(=O)C(F)(F)F)CCC1)c1ccccc1O`?
SARS PLpro yeast: inactive; Shiga toxin inh: 37; Pf growth 96h: inactive; Cycloheximide cs: inactive; NS1 function inh: inactive

Results for O=C(NCCCN1CCOCC1)C(C(=O)NCCCN1CCOCC1)c1ncc(C(F)(F)F)cc1Cl ?
Pf growth 48h: inactive; SARS PLpro yeast: inactive; Shiga toxin inh: inactive; Pf growth 96h: inactive; Cycloheximide cs: inactive; NS1 function inh: inactive

Results for O=C1COc2ccc(-c3csc(NCC4CCCO4)n3)cc2N1 (configuration not stated) ?
SARS PLpro yeast: inactive; Shiga toxin inh: inactive; Pf growth 96h: 15µM; Cycloheximide cs: inactive; NS1 function inh: inactive

What do the screens show for `CC(C)(CN1CCN(C(c2ccccc2)c2ccccc2)CC1)NS(=O)(=O)c1ccccc1`?
Pf growth 48h: 12µM; SARS PLpro yeast: inactive; Shiga toxin inh: inactive; Pf growth 96h: 10µM; Cycloheximide cs: inactive; NS1 function inh: inactive

Results for CCOc1ccc2c(c1)OC(c1ccc(C)cc1)(C(F)(F)F)NC2=O (configuration not stated) ?
Pf growth 48h: 1µM; SARS PLpro yeast: inactive; Shiga toxin inh: 53; Pf growth 96h: 3.3µM; Cycloheximide cs: 27; NS1 function inh: inactive

How did Cc1cccc(NC(=S)Nc2cccc(C)n2)n1 do in these assays?
Pf growth 48h: inconclusive; SARS PLpro yeast: inactive; Shiga toxin inh: inactive; Pf growth 96h: 13µM; Cycloheximide cs: inactive; NS1 function inh: inactive

What do the screens show for `COc1ccc(-c2ccc(F)cc2)cc1C1C2C=CCC(C)C2C(=O)N1Cc1ccccc1` (configuration not stated)?
Shiga toxin inh: inactive; Cycloheximide cs: inactive

Results for CCN1C(=NCC2CC2)N[C@@H](c2cccc(C(F)(F)F)c2)C(C(=O)OC)=C1C ?
Pf growth 48h: inconclusive; SARS PLpro yeast: inactive; Shiga toxin inh: inactive; Pf growth 96h: 12µM; Cycloheximide cs: inactive; NS1 function inh: inactive

What do the screens show for `CC1(C)CC2(CC(c3ccccc3F)c3ccc(O)c(O)c3O2)NC(=S)N1` (configuration not stated)?
Pf growth 48h: inconclusive; SARS PLpro yeast: inactive; Shiga toxin inh: inactive; Pf growth 96h: inconclusive; Cycloheximide cs: inactive; NS1 function inh: inactive

What do the screens show for `CCCSc1nnc(-c2ccccc2N)c(=O)[nH]1`?
Pf growth 48h: inactive; SARS PLpro yeast: inactive; Shiga toxin inh: 93.2; Cycloheximide cs: inactive; NS1 function inh: inactive

What do the screens show for `CCCCn1c(N)c(C(=S)NC(=O)CC(C)(C)C)c(=O)n(C)c1=O`?
Pf growth 48h: inactive; SARS PLpro yeast: inactive; Shiga toxin inh: inactive; Pf growth 96h: inactive; Cycloheximide cs: inactive; NS1 function inh: inactive

How did Nc1c(C(=O)NC2CCCCC2)nsc1C(=O)OCC(=O)NC1CCCCC1 do in these assays?
Pf growth 48h: inactive; SARS PLpro yeast: inactive; Shiga toxin inh: inactive; Cycloheximide cs: inactive; NS1 function inh: inactive

How did O=[N+]([O-])c1cccc(CNc2ccc3c(c2)CCC3)c1 do in these assays?
Pf growth 48h: inactive; SARS PLpro yeast: inactive; Shiga toxin inh: active; Pf growth 96h: inactive; Cycloheximide cs: inactive; NS1 function inh: inactive

What do the screens show for `Cc1ccc(SCCC(=O)NC(C)(C)C)cc1`?
Pf growth 48h: inactive; SARS PLpro yeast: inactive; Shiga toxin inh: 73; Pf growth 96h: inactive; Cycloheximide cs: 44; NS1 function inh: inactive

Results for COc1ccc(NC(=O)/C=C/C(=O)O)cc1Cl ?
Pf growth 48h: inactive; SARS PLpro yeast: inactive; Shiga toxin inh: inactive; Pf growth 96h: inactive; Cycloheximide cs: inactive; NS1 function inh: inactive
